Measurements as given in PubChem BioAssay AID435000 (NMMLSC, 2010).
This is one part of the list.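 Rule for the calls: active = fluorescence response below 15%; inactive = the rest.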

Experiment: DHE quenching or ROS scavenging interference in aged yeast, artefact control for yeast caloric restriction mimetic project, S. cerevisiae BY4741, flow cytometry (AID 435000);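 note: percent of the mean fluorescence averaged over all compound wells on the plate; lower means stronger quenching of DHE signal or ROS scavenging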
Settings: at 10 µM, stronger effect = lower value

Fluorescence response, inactive:
Cc1cc2oc(C(=O)Nc3c(C)n(C)n(-c4ccccc4)c3=O)c(C)c2cc1Cl 95.3%
CC(C)(C)NC(=O)COc1ccc(CNc2ccc3[nH]c(=O)[nH]c3c2)cc1 94.4%
CCN(CC)C(=O)CSc1nnc(-c2cccc(OC)c2)o1 110%
COc1ccc(NC(C)=O)cc1NC(=O)CN1CCN(c2ccccn2)CC1 96.8%
O=C(Nc1ccccc1N1CCCC1)c1ccc2ccccc2c1 103%
CNC(=O)c1cccc2nc3ccccc3nc12 105%
CC(=O)NC1=NN(C(C)=O)C(C)(CCS(=O)(=O)c2ccc(Cl)c(Cl)c2)S1 (configuration not stated) 112%
CC1CCCN(S(=O)(=O)c2ccc(C(=O)Nc3nnc(-c4ccncc4)o3)cc2)C1 (configuration not stated) 109%
Cc1ccccc1NC(=O)NCC1CCN(Cc2cccc(Cl)c2)CC1 101%
O=C(Nc1ccc(Br)cn1)c1ccc([N+](=O)[O-])cc1Cl 94%
COc1cccc(NC(=O)NCCN2CCCCC2)c1 93.8%
Cn1c(Nc2ccccc2)cc(=O)n(C)c1=O 113%
COc1ccc(CCNC(=O)c2ccccc2-c2ccccc2C(=O)O)cc1OC 110%
Cc1ccc(C23CC4CC(CC(C(=O)NCC(=O)O)(C4)C2)C3)cc1 94.6%
Cc1cc(C(F)F)n2nc(C(=O)Nc3ccc(S(=O)(=O)NC45CC6CC(CC(C6)C4)C5)cc3)nc2n1 104%
Cc1ccc(NC(=O)Cn2nc(C)c3ccccc3c2=O)c(C)c1 110%
O=[N+]([O-])c1ccc2c(c1)Nc1nc3ccccc3nc1N2 92.7%
NC(=S)Nc1c(Cl)cccc1Cl 97.4%
CN1CCN(c2cc3c(cc2F)c(=O)c(C(=O)O)cn3CCF)CC1 100%
Cc1ccc(-c2nc(CSCC(=O)NC3CCN(Cc4ccccc4)CC3)c(C)o2)cc1 94.6%
CCn1c2ccccc2c2cc(CC(N)=O)ccc21 105%
O=C(CSc1ccc(-c2ccc(-n3cccn3)cc2)nn1)Nc1ccc([N+](=O)[O-])cc1 88.8%
